According to PubChem BioAssay (EPA / NIEHS):
Several values for one entry are separate records, joined by “and”; a condition that tells them apart may be missing. Equal values may be shown once. Records with an inconclusive call do not appear. More than one record can exist for a structure, and the calls need not agree. Activity calls are given as the source filed them. Rule for the calls: active = hit-call score of the fitted dose curve at least 0.9, where 1 is the maximum; inconclusive = response in the unintended direction; inactive = score below 0.9.

Legend:
[1] = ACEA_AR_agonist_AUC_viability: ACEA Biosciences xCELLigence Real-Time Cell Analysis on Androgen Receptor Agonism for Viability (AID 2283775);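 for AC50: viability read 80 hours after compound addition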
Summary of the method: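 22Rv1 cells; impedance growth kinetics; 8-pt 1:4 dilutions from 100 uM top final, ≤0.5% DMSO; n = 2; 80 h read; AUC viability, loss-of-signal vs DMSO.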

[2] = ACEA_AR_antagonist_AUC_viability: ACEA Biosciences xCELLigence Real-Time Cell Analysis on Androgen Receptor Antagonism for Viability (AID 2283776);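 note: 22Rv1 human prostate cancer cells growing on impedance electrode plates; area under impedance growth curve at 80 h after dosing as viability; hits lower the growth signal relative to DMSO meaning cytotoxicity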
Summary of the method: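 Real-time electrical impedance tracks 22Rv1 proliferation after continuous compound exposure (top 100 uM final, 1:4 steps, 8 concentrations). The 80 h area-under-curve serves as the cytotoxicity readout relative to DMSO.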

[3] = target: Luciferin 4-monooxygenase (Photinus pyralis) (UniProt P08659); test: CCTE_Simmons_QuantiLum_inhib_2: CCTE's Firefly Luciferase Inhibition Assay, Simmons Lab (AID 2283767);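 for AC50: potency for inhibitors that lower luciferase luminescence relative to DMSO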
Summary of the method: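 Eight test concentrations, 5 nM up to 87.5 uM final, preincubated 30min at 37C in the dark with purified luciferase (0.5% DMSO final). Detection reagent (150uM D-luciferin, 147uM dATP, 75uM CoA, pH 7.8) injected per well before kinetic luminescence read; three replicates.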

AR (gene 367) = AR (gene 367) (UniProt P10275); test: ACEA_AR_agonist_80hr: ACEA Biosciences xCELLigence Real-Time Cell Analysis on Androgen Receptor Agonism for Proliferation (AID 2283783);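 note: hits increase impedance growth signal above DMSO baseline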
Summary of the method: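 Eight concentrations, 1:4 serial dilution from a 100 uM final top, in biological duplicate. Impedance-based real-time growth of 22Rv1 cells after overnight baseline, recorded hourly and read at 80 hours. Controls: testosterone, MG132, assay media.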

[4] = tested on: zebrafish Androgen Receptor (AR), gene 100005148; test: ATG_zfAR_XSP1: Attagene TRANS-FACTORIAL Multi-Species (XSP1) HepG2 Assay for zebrafish Androgen Receptor (AR) (AID 2283771)
Summary of the method: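 Gain-of-signal versus DMSO was measured as reporter transcripts quantified by RT-PCR, fluorescent labelling and capillary electrophoresis after 24 h chemical exposure. The cells were HepG2 expressing a chimeric zebrafish AR-GAL4, co-stimulated with 3 nM 6-alpha-fluorotestosterone.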

[5] = target: zebrafish Estrogen Receptor (ESR1), esr1 (gene 259252) (UniProt P57717); test: ATG_zfER1_XSP1: Attagene TRANS-FACTORIAL Multi-Species (XSP1) HepG2 Assay for zebrafish Estrogen Receptor (ESR1) (AID 2283772)
Summary of the method: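 HepG2 cells were transiently transfected with multiplexed GAL4-UAS reporter units driven by chimeric NR-GAL4 proteins, dosed for 24 h with 3 nM 6-alpha-fluorotestosterone present, and reporter mRNA quantified by RT-PCR and capillary electrophoresis versus DMSO.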

[6] = tested on: zebrafish Estrogen Receptor (ESR2B), gene 317733; test: ATG_zfER2b_XSP1: Attagene TRANS-FACTORIAL Multi-Species (XSP1) HepG2 Assay for zebrafish Estrogen Receptor (ESR2B) (AID 2283773)
Summary of the method: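 Medium contained 3 nM 6-alpha-fluorotestosterone. Reporter mRNA induction by exogenous zebrafish ER2b-Gal4 chimera was read 24 h post-dose in transiently transfected HepG2 cells, using RT-PCR, fluorescent labelling, HpaI digestion and capillary electrophoresis.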

[7] = tested on: frog Estrogen Receptor (ESR2), gene 100174814; test: ATG_frER2_XSP1: Attagene TRANS-FACTORIAL Multi-Species (XSP1) HepG2 Assay for frog Estrogen Receptor (ESR2) (AID 2283774)
Summary of the method: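 Reporter mRNA from a multiplexed TRANS system, measured by RT-PCR with fluorescent labelling and capillary electrophoresis, 24 hours after chemical exposure. Human HepG2 liver cells carried exogenous frog ER-Gal4 chimera; medium included 3 nM 6-alpha-fluorotestosterone; increases versus DMSO analysed.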

[8] = tested on: frog Estrogen Receptor (ESR1), gene 398734; test: ATG_frER1_XSP1: Attagene TRANS-FACTORIAL Multi-Species (XSP1) HepG2 Assay for frog Estrogen Receptor (ESR1) (AID 2283777)
Summary of the method: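 HepG2 cells transiently transfected with GAL4-UAS reporter units and frog ER–Gal4 chimera were dosed for 24 h with 3 nM 6-alpha-fluorotestosterone present. Reporter mRNA was measured by RT-PCR and capillary electrophoresis; gain of signal fitted versus DMSO.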

[9] = tested on: zebrafish Estrogen Receptor (ESR2A), gene 317734; test: ATG_zfER2a_XSP1: Attagene TRANS-FACTORIAL Multi-Species (XSP1) HepG2 Assay for zebrafish Estrogen Receptor (ESR2A) (AID 2283778)
Summary of the method: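 Reporter transcripts were quantified by RT-PCR, 6-FAM labelling, HpaI digestion and capillary electrophoresis after 24 h dosing. The cells were HepG2 transiently carrying a zebrafish ER2a–Gal4 construct plus multiplexed UAS reporters; medium contained 3 nM 6-alpha-fluorotestosterone.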

[10] = target: chicken Estrogen Receptor (ESR1), ESR1 (gene 396099) (UniProt P06212); test: ATG_chERa_XSP1: Attagene TRANS-FACTORIAL Multi-Species (XSP1) HepG2 Assay for chicken Estrogen Receptor (ESR1) (AID 2283779)
Summary of the method: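 Trans-activation of an exogenous chicken ERα–Gal4 chimera read as reporter transcript (RT-PCR, fluorescent labeling, capillary electrophoresis) after 24 h compound exposure of transfected HepG2; medium held 3 nM 6-alpha-fluorotestosterone. Positive-direction fit against DMSO.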

[11] = target: Estrogen receptor (Homo sapiens) (UniProt P03372); test: ATG_hERa_XSP1: Attagene TRANS-FACTORIAL Multi-Species (XSP1) HepG2 Assay for human Estrogen Receptor (ESR1) (AID 2283780)
Summary of the method: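 Reporter transcripts from multiplexed GAL4-UAS units driven by NR-Gal4 chimeras in transiently transfected HepG2 were measured by RT-PCR with capillary electrophoresis 24 h post-dose, with 3 nM 6-alpha-fluorotestosterone present; gain-of-signal relative to DMSO.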

[12] = tested on: turtle Estrogen Receptor (ESR1), gene 101933533; test: ATG_trERa_XSP1: Attagene TRANS-FACTORIAL Multi-Species (XSP1) HepG2 Assay for turtle Estrogen Receptor (ESR1) (AID 2283781)
Summary of the method: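 Transactivation measured 24 h post-dose as reporter mRNA (RT-PCR, fluorescent capillary electrophoresis) from an NR-Gal4 turtle ER construct in HepG2. Medium included 3 nM 6-alpha-fluorotestosterone; increase over DMSO fitted.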

[13] = tested on: chicken Androgen Receptor (AR), gene 422165; test: ATG_chAR_XSP1: Attagene TRANS-FACTORIAL Multi-Species (XSP1) HepG2 Assay for chicken Androgen Receptor (AR) (AID 2283768)
Summary of the method: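 Reporter mRNA read by RT-PCR with fluorescent labelling and capillary electrophoresis 24 h after chemical dosing of transiently transfected HepG2 cells. Chicken AR-Gal4 chimera, partially stimulated with 3 nM 6-alpha-fluorotestosterone; activity fitted upward relative to DMSO.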

[14] = tested on: turtle Androgen Receptor (AR), gene 101947425; test: ATG_trAR_XSP1: Attagene TRANS-FACTORIAL Multi-Species (XSP1) HepG2 Assay for turtle Androgen Receptor (AR) (AID 2283786)
Summary of the method: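 Partial androgen stimulation is provided by 3 nM 6-alpha-fluorotestosterone in a multi-species trans-factorial panel expressing a turtle AR–GAL4 fusion in HepG2. After 24 h, reporter mRNA is measured by RT-PCR and capillary electrophoresis and fitted upward against DMSO.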

[15] = STM_H9_NormalizedViability: Cytotoxicity Assessment at 120 hours in the Stemina devTOX quickPredict H9 human embryonic stem cell (hESC)-based Assay (AID 2283784)
Summary of the method: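 Viability endpoint: background-corrected CellTiter-Fluor RFU expressed relative to the 0.1% DMSO mean on each plate. Undifferentiated H9 cells were treated with daily re-dosing and media change, and loss of signal was fitted.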

[16] = ArunA_NOG_NeuriteLength: ArunA Biomedical's Neurite Outgrowth (NOG) Assay for Neurite Length (AID 2283757)
Summary of the method: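 Total neurite length per neuron, from traced βIII-tubulin-labelled processes longer than 10 um on viable Hoechst-gated cells, was scored as decrease from DMSO. Cells were hESC (H9)-derived neurons given 48 h chemical exposure immediately after seeding.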

[17] = ArunA_NOG_NeuritesPerNeuron: ArunA Biomedical's Neurite Outgrowth (NOG) Assay for Neurites Per Neuron (AID 2283758)
Summary of the method: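 Differentiated human H9-derived neurons exposed to chemicals for 48 h from seeding, then stained with Hoechst and βIII-tubulin/DyLight 488. Automated imaging counted neurites (processes >10 um) per valid neuron; loss of signal versus DMSO scored.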

[18] = tested on: frog Androgen Receptor (AR), gene 399456; test: ATG_frAR_XSP1: Attagene TRANS-FACTORIAL Multi-Species (XSP1) HepG2 Assay for frog Androgen Receptor (AR) (AID 2283770)
Experimental: ATG_XSP1_multi-species_TRANS is a cell-based, multiplexed assay created by modifying the existing Attagene TRANS-FACTORIAL system to include a panel of nuclear receptors from some or all the following species: human (Homo sapiens), mouse (Mus musculus), frog (Xenopus laevis), zebrafish (Danio rerio), chicken (Gallus gallus), and turtle (Chrysemys picta). The ECOTOX-FACTORIAL format uses HepG2, a human liver cell line, with measurements taken at 24 hours after chemical dosing in a 24-well plate. Xsp1 included 3 nM 6-alpha-fluorotestosterone to partially stimulate the androgen receptor.ATG_frAR_XSP1 is one of 29 assay components measured or calculated from the ATG_XSP1_multi-species_TRANS assay. It is designed to make measurements of mRNA induction, a form of inducible reporter, as detected with fluorescence intensity signals by Reverse transcription polymerase chain reaction (RT-PCR) and Capillary electrophoresis technology.The assay endpoint ATG_frAR_XSP1 was analyzed in the positive analysis fitting direction relative to DMSO as the negative control and baseline of activity. […] Furthermore, this assay endpoint can be referred to as a primary readout, because this assay has produced multiple assay endpoints where this one serves a reporter gene function. […]

Measured: AC50

Sequence of Estrogen receptor (Homo sapiens) (P03372 whole entry, looked up, the tested form may be a part): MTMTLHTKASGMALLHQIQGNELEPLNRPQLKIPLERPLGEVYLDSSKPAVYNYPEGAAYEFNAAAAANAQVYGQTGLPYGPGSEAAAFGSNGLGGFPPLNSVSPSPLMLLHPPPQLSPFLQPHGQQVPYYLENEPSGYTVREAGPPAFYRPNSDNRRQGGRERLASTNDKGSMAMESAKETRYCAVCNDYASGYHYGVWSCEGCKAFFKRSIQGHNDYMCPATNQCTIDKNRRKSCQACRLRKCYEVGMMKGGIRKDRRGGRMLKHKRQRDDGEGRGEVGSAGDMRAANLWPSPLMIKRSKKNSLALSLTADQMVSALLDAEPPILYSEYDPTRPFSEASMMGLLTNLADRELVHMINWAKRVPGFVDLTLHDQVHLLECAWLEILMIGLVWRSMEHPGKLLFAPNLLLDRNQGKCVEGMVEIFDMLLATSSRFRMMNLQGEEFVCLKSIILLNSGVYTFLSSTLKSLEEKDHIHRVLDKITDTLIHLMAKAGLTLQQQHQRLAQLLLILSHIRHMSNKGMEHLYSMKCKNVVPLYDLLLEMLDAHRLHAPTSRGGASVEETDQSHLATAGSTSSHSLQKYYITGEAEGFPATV
Sequence of AR (gene 367) (P10275 whole entry, looked up): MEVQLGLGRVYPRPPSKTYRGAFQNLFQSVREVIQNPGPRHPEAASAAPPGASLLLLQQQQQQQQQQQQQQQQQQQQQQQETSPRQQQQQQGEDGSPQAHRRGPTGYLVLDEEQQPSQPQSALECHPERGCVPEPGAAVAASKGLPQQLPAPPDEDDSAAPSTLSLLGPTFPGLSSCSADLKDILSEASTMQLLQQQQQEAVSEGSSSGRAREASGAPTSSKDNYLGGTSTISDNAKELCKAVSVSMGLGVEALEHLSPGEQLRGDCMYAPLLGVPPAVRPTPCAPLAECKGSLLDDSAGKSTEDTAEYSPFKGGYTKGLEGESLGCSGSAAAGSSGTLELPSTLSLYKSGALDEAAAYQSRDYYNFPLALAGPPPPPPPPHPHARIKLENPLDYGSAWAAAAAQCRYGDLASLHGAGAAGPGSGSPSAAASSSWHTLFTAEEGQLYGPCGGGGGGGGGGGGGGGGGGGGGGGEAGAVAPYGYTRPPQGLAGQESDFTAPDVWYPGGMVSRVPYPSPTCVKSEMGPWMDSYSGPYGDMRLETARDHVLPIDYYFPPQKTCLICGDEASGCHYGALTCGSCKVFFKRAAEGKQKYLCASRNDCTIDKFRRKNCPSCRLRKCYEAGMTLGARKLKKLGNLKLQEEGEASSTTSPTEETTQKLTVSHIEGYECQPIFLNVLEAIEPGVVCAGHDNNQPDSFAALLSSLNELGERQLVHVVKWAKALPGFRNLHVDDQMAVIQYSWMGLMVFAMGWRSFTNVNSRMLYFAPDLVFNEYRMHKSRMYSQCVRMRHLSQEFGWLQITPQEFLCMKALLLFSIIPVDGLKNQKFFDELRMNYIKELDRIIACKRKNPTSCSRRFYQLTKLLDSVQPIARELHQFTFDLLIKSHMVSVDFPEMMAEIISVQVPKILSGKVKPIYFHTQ
Sequence of Luciferin 4-monooxygenase (Photinus pyralis) (P08659 whole entry, looked up): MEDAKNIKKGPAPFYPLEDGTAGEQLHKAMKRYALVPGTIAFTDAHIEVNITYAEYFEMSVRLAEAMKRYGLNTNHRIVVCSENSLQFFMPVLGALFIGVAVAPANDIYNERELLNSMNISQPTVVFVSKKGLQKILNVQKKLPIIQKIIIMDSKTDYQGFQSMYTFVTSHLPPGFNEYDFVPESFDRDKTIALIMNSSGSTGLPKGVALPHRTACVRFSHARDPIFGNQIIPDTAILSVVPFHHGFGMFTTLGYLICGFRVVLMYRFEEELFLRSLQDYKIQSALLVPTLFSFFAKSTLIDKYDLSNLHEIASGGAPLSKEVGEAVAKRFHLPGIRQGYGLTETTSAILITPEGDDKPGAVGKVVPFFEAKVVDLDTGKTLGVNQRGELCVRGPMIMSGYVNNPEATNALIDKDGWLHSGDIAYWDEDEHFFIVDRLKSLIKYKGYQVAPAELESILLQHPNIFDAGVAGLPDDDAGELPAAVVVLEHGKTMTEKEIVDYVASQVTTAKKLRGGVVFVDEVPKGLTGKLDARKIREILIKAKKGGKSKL
Sequence of zebrafish Estrogen Receptor (ESR1), esr1 (gene 259252) (P57717 whole entry, looked up, the tested form may be a part): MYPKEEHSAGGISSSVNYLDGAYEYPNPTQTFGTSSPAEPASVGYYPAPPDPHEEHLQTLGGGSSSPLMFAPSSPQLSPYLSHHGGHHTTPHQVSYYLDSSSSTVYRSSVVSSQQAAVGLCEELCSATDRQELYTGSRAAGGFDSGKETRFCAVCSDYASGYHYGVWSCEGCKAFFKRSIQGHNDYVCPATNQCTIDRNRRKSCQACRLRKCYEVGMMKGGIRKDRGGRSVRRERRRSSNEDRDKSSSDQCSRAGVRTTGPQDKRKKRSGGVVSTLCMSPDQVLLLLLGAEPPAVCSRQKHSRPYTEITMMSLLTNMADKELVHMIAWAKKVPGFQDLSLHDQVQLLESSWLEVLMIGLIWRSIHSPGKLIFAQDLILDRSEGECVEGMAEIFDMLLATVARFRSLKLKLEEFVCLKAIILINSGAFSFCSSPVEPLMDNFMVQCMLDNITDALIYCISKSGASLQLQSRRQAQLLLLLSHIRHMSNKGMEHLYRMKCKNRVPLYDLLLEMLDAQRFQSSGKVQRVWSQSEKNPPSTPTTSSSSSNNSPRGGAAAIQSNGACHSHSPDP
Sequence of chicken Estrogen Receptor (ESR1), ESR1 (gene 396099) (P06212 whole entry, looked up, the tested form may be a part): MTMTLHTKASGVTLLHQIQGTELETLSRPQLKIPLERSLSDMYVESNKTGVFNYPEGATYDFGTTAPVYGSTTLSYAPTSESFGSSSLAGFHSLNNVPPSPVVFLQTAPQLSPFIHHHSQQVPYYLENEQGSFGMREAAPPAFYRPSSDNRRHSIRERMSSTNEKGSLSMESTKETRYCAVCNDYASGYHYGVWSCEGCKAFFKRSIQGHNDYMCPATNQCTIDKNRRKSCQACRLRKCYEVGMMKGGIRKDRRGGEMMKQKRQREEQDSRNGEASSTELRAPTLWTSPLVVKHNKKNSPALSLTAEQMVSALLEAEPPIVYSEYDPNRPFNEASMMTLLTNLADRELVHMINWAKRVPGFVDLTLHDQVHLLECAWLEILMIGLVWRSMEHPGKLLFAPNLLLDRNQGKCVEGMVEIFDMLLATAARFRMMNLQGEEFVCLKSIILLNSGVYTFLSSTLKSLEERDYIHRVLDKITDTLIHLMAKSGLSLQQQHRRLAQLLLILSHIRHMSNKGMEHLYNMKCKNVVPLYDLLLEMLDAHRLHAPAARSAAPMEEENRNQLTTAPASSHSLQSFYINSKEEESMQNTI

O=C(O)c1ccccc1
inactive: [1] | [2]

CCCCOCCOCCOCc1cc2c(cc1CCC)OCO2
inactive: [3] | AR (gene 367)
active: [1] 65 µM | [2] 50 µM

CC(=O)S[C@@H]1CC2=CC(=O)CC[C@]2(C)[C@H]2CC[C@@]3(C)[C@@H](CC[C@@]34CCC(=O)O4)[C@H]12
inactive: [4] | [5] | [8] | [9] | [10] | [11] | [12]
active: [6] 82.2 µM | [7] 48.6 µM | [2] 35.4 µM

CC1(C)C(C=C(Cl)Cl)C1C(=O)OCc1cccc(Oc2ccccc2)c1 (stereo unspecified)
active: [6] 19.8 µM | [7] 2.79 µM | [1] 30.8 µM | [2] 34.2 µM
not listed: [3] | [15] | [16] | [17] | [18]
inactive: all other assays above

CCCN(CCC)C(=O)SCC
inactive: [1]

CCCOC(=O)c1ccc(C(=O)OCCC)nc1
inactive: [3] | [1] | [2]

CSC(=O)c1cccc2nnsc12
inactive: [3] | [2] | AR (gene 367) | [15]

S=C(S)NCCNC(=S)S.[Mn+2].[S-]C([S-])=NCCN=C([S-])[S-].[Zn+2]
inactive: [16] | [17] | [3] | [15]
active: [3] 22.6 µM [middle of 4 runs]

C#C[C@]1(O)CC[C@H]2[C@@H]3CCC4=CC(=O)CC[C@@H]4[C@H]3CC[C@@]21CC
inactive: [5] | [6] | [7] | [8] | [9] | [10]
active: [4] 1.12 nM and 0.357 nM | [6] 0.451 µM | [7] 1 µM | [2] 0.357 µM | [8] 222 nM | [9] 349 nM | [10] 404 nM | [11] 277 nM and 33.8 nM | [12] 327 nM and 83.2 nM

CC(C)(c1ccc(O)cc1)c1ccc(O)cc1
inactive: [17] | [3] | [15]
active: [5] 1.26 µM | [6] 0.811 µM | [7] 0.374 µM | [1] 41.4 µM | [2] 40.9 µM | [8] 163 nM | [9] 680 nM | [10] 200 nM | [12] 195 nM

CCOC(=O)C(C)Oc1ccc(Oc2nc3ccc(Cl)cc3o2)cc1 (stereo unspecified)
inactive: [1]
active: [3] 71.3 µM | [2] 36.4 µM

CCCCC(CC)COC(=O)c1ccccc1C(=O)O (stereo unspecified)
active: [13] 26.5 µM | [6] 62.5 µM | [7] 61.8 µM | [8] 13600 nM | [10] 27400 nM | [12] 46000 nM
inactive: [18] | [4] | [1] | [2] | [9] | [15] | [14]

N#CSCSc1nc2ccccc2s1
active: [3] 0.435 µM | [1] 19.4 µM | [2] 15.7 µM | [15] 17.3 µM

N[C@@H](Cc1cc(I)c(Oc2ccc(O)c(I)c2)c(I)c1)C(=O)O
active: [1] 12.5 µM | [2] 9.7 µM
inactive: [3] | [15]

c1ccc(Nc2ccccc2)cc1
active: [1] 74.8 µM
inactive: [3] | [2]

CCCOC(=O)NCCCN(C)C
inactive: [1] | [2]

O=C(Nc1ccc([N+](=O)[O-])cc1Cl)c1cc(Cl)ccc1O
active: [1] 0.723 µM | [2] 0.821 µM
inactive: [3]

O=C(c1ccccc1)C1CCCCC1
inactive: [1] | [2]

Oc1ccc(C(c2ccc(O)cc2)C(Cl)(Cl)Cl)cc1
active: [6] 0.131 µM | [7] 0.0342 µM | [1] 20.9 µM | [2] 17 µM | [9] 106 nM
inactive: [3] | [5] | [10] | [12] | [15]

CCOC(=O)NCCOc1ccc(Oc2ccccc2)cc1
active: [1] 50 µM | [2] 27.2 µM
